We go through 30 compounds from PubChem BioAssay (NCATS).

Inconclusive results are not listed. Values without a mark were called inactive. The call rests on the fitted dose curve; in most records, active means well fitted inhibition curve with a large enough effect; inconclusive means small, poorly fitted or top-dose-only effect; inactive means flat fitted curve, though single readings scatter.
On the % scale 0 is the no-effect control and ±100 the full control effect.

Chain of Calcium and integrin-binding protein 1 (Homo sapiens) (Q99828 whole entry, looked up): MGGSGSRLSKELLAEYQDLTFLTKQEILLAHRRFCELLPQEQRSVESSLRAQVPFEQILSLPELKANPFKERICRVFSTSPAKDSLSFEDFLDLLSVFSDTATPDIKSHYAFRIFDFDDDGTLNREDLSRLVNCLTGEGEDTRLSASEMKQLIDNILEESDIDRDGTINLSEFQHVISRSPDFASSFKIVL

This assay concerns the target Calcium and integrin-binding protein 1 (Homo sapiens) (UniProt Q99828). Briefly: Primary qHTS for Identification of Calcium Integrin Binding Protein 1 (CIB1) Competitor (AID 1508620).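 Further: GST tagged CIB1 binding a fluorescein labelled alphaIIb integrin peptide tracer; top concentration of the series differs between compounds.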 The note with it: CIB1-GST / FITC-alphaIIb peptide fluorescence polarization; series mostly up to 114 µM; activity change, negative = inhibition: at the top concentration. In a few lines: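 CIB1-GST (1 uM final) and compound incubated 15 min at room temperature before adding FITC-alphaIIb peptide tracer (100 nM final). Competition for binding read by fluorescence polarization (ex 480, em 540) after another 15 min at room temperature.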
(Quantitative high-throughput screening tests each substance at several concentrations.)
Regarding `O=c1[nH]cnc2c([C@@H]3N[C@H](CO)[C@@H](O)[C@H]3O)c[nH]c12`, the “activity change, negative = inhibition” value is -1.75%.
In the case of `O=C(NO)c1cnc(N2CCN(S(=O)(=O)c3ccc4ccccc4c3)CC2)nc1`, the “activity change, negative = inhibition” value was -7.41% [at 57.7 µM].
To `CC(=O)O[C@@H]1[C@@H](O)[C@H](O[C@@H]2[C@@H](O)[C@@H](O)[C@H](O[C@H]3[C@H](O[C@H]4[C@H](O[C@H]5CC[C@@]6(C)C(CC[C@]7(C)C6CC=C6[C@@H]8CC(C)(C)CC[C@]8(C(=O)O)CC[C@]67C)[C@]5(C)CO)O[C@H](CO)[C@@H](O)[C@@H]4O)OC[C@@H](O)[C@@H]3O)O[C@H]2C)OC[C@H]1O` (stereo not given in full) belongs -3.79% [at 30.2 µM]; to `C=C(C)C(=O)O[C@H]1[C@H]2C(=C)C(=O)O[C@@H]2/C=C(\CO)CC/C=C(/C=O)[C@@H]1O`, -4.31% [at 57.7 µM].
To `C/C1=C/CCC2=CC(OC2=O)C(C)(C)/C=C/C1=O` (stereo not given) belongs 3.73%; to `CO[C@@H]1CC(OC2CCC3(C)C(CCC45CCC(C6=CC(=O)OC6)C(C)(CCC43)C5=O)C2)O[C@H](C)[C@@H]1O[C@@H]1O[C@H](CO[C@@H]2O[C@H](CO)[C@@H](O)[C@H](O)[C@H]2O)[C@@H](O)[C@H](O)[C@H]1O` (stereo not given in full), -2.4% [at 30.2 µM]; to `CC(C)(C)c1ccc(NC(=O)N2CCN(c3ncccc3Cl)CC2)cc1`, 3.66%.
For `C=C1CCC[C@]2(C)CC/C(=C(/CO)C(=O)OC)C[C@@H]12`, the “activity change, negative = inhibition” value is 1.79%.
On to `Cc1ccccc1CN1CCn2c1nc1c(c2=O)CN(Cc2ccccc2)CC1`, for which the “activity change, negative = inhibition” value was -4.17%.
To `O=C(O)CCc1nccc2c1[nH]c1ccccc12` belongs -3.9%; to `C1=Cc2ccccc2C(=C2CCN(CCCCc3nn[nH]n3)CC2)c2ccccc21`, -2.17%; to `C/C=C(/C)C(=O)O[C@@H]1C[C@@H](OC(=O)CC(C)C)C2(C)C3C(=O)C=C(C)C2C3C1(C)C` (stereo not given in full), 2.9% [at 57.7 µM].
To `NS(=O)(=O)c1ccc(N2CCN(CC[C@@H]3OCCc4ccccc43)CC2)cc1` belongs -5.76%; to `C/C1=C\CCC2=CC(OC2=O)C(C)(C)/C=C/C1=O` (stereo not given), 0.908%; to `CC(=O)C=C=C1C(C)(C)CC(O)CC1(C)O[C@@H]1O[C@H](CO[C@H]2OC[C@](O)(CO)[C@H]2O)[C@@H](O)[C@H](O)[C@H]1O` (stereo not given in full), -2.56% [at 57.7 µM].
Regarding `CC(C)CCCCC(=O)N[C@@H](CO)C(=O)N[C@@H](CC(C)C)C(=O)[C@@]1(CO)CO1`, the “activity change, negative = inhibition” value was -4.52%.
For `CC(C)C[C@@H](N)C(=O)N[C@H]1C(=O)N[C@@H](CC(N)=O)C(=O)N[C@H]2C(=O)N[C@H]3C(=O)N[C@H](C(=O)N[C@H](C(=O)O)c4cc(O)cc(O)c4-c4cc3ccc4O)[C@H](O)c3ccc(c(Cl)c3)Oc3cc2cc(c3O[C@@H]2O[C@H](CO)[C@@H](O)[C@H](O)[C@H]2O[C@H]2C[C@](C)(N)[C@H](O)[C@H](C)O2)Oc2ccc(cc2Cl)[C@H]1O`, the “activity change, negative = inhibition” value is 0.635% [at 57.7 µM].
To `C=C1C(=O)O[C@@H]2[C@H]1CC(=O)[C@H](C)[C@@](O)(C(=O)/C=C/C)[C@H]2OC(=O)C(C)CC` (stereo not given in full) belongs -10.3% [at 57.7 µM]; to `O=C(NCCN1CCC(n2c(=O)[nH]c3ccccc32)CC1)c1ccc2ccccc2c1`, 5.2%; to `CC1CCCC(O)CC(=O)c2c(O)cc(O)cc2CC(=O)O1` (stereo not given), -2.72% [at 57.7 µM].
To `Nc1nc(O)c(C2=C3C(=Nc4ccccc43)C(=O)NCC2)[nH]1` belongs 0.502%.
To `CCNC(=O)c1noc(-c2cc(Cl)c(O)cc2O)c1-c1ccc(OC)cc1` belongs -6.55%; to `CCOc1ccc(S(=O)(=O)N2CCCCCC2)c2ccccc12`, 5.18%.
For `CC(C)C[C@@H]1NC(=O)[C@@H]2C[C@@]34C[C@@H]5[C@@]6(C)CCCC(C)(C)C6CC[C@@]5(C)N(c5ccccc53)[C@H]4N2C1=O` (stereo not given in full), the “activity change, negative = inhibition” value was -5.97% [at 57.7 µM].
`CC1(C)CC[C@]2(C(=O)O)CC[C@]3(C)C(=CCC4[C@@]5(C)C[C@@H](O)[C@H](O)[C@@](C)(CO)C5CC[C@]43C)[C@@H]2[C@@H]1O` (stereo not given in full): the “activity change, negative = inhibition” value was 2.84% [at 57.7 µM].
Take `C=C(C)Cn1c(SCC(=O)c2cccs2)nc2sc3c(c2c1=O)CCCC3`: the “activity change, negative = inhibition” value was 2.06%.
To `COc1cc2ncc(-c3ccccc3)nc2cc1OC` belongs 0.511%; to `CCC/C=C/C=C/C1CC(O)C2(O)C(=O)OCC12` (stereo not given), 1.52%.
As for `CCc1c(Cl)c(O)c(Cl)c(O)c1C(=O)O[C@H]1[C@H](O)[C@H](OC)[C@H](OC/C2=C\C=C\C[C@H](O)/C(C)=C\[C@H](CC)[C@@H](O[C@@H]3OC(C)(C)[C@@H](OC(=O)C(C)C)[C@H](O)[C@@H]3O)/C(C)=C/C(C)=C/C[C@@H]([C@@H](C)O)OC2=O)O[C@@H]1C`, the “activity change, negative = inhibition” value was -1.69% [at 57.7 µM].
To `C[C@@H]1CCCN1CCc1cc2cc(-c3ccc(C#N)cc3)ccc2o1` belongs 1.28%.
